Laboratory results as given in PubChem BioAssay (NCI).
This is part of a sample that, as a whole, favours compounds with a hit. Of some 79,000 tested, about 15% had one in any assay. Calls of active or inactive are those of the source. No stated cut-off is given here; in the data, active means growth inhibition above about 70%; inactive means the rest.

Assays:
[1] = NCI Yeast Anticancer Drug Screen. Data for the rad50 strain (AID 155);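 further: 0% = growth of vehicle-only cultures of the same strain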; conditions: S. cerevisiae rad50 strain growth inhibition, hits give high values
How it was run: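 Growth of the mutant yeast was measured after compound exposure and referenced to vehicle-treated cultures.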

[2] = NCI Yeast Anticancer Drug Screen. Data for the mec2-1 strain (AID 157); conditions: S. cerevisiae mec2-1 strain, hits give high values
How it was run: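 Each compound was tested on mec2-1 yeast, a strain altered in DNA damage repair or cell cycle control. Growth inhibition is reported relative to vehicle.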

[3] = NCI Yeast Anticancer Drug Screen. Data for the sgs1 mgt1 strain (AID 161);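 further: 0% = growth of cultures given vehicle only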; conditions: S. cerevisiae sgs1 mgt1 strain, hits give high values
How it was run: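 Mutant yeast exposed to compound; growth scored against vehicle-only wells.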

[4] = NCI Yeast Anticancer Drug Screen. Data for the cln2 rad14 strain (AID 165);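 further: 0% = growth equal to vehicle treated cultures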; conditions: S. cerevisiae cln2 rad14 strain, hits give high values
How it was run: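 Test compounds were added to cln2 rad14 yeast cultures; inhibition of growth was then determined by comparison with vehicle treatment.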

[5] = NCI Yeast Anticancer Drug Screen. Data for the bub3 strain (AID 167); conditions: S. cerevisiae bub3 mutant strain, hits give high values
How it was run: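 Whole-cell yeast assay. The mutant strain was incubated with compounds, and growth inhibition was determined by comparison with vehicle-treated cells.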

[6] = NCI Yeast Anticancer Drug Screen. Data for the mlh1 rad18 strain (AID 175); conditions: S. cerevisiae mlh1 rad18 strain growth inhibition, hits give high values
How it was run: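 Inhibition values reflect reduced growth of mutant yeast versus vehicle-treated controls following compound exposure; the mutations affect DNA damage repair.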

[7] = at 5.0 µM (retest, dose inferred, filed as 0.5)
[8] = at 50.0 µM (retest, dose inferred, filed as 5.0)

Measured: growth inhibition

N#C/C(=C1/C(=O)c2ccccc2-c2ccccc21)c1ccccc1
inactive: [4]; [7] 61%
active: [1]; [7] 92% | [1]; [8] 97% | [1]; at 50.0 µM 97.2% | [2]; [7] 100% | [2]; [8] 99% | [2]; at 50.0 µM 98.2% | [3]; [7] 99% | [3]; [8] 99% | [3]; at 50.0 µM 97.6% | [4]; [8] 97% | [4]; at 50.0 µM 98.2% | [5]; [7] 99% | [5]; [8] 98% | [5]; at 50.0 µM 98% | [6]; [7] 99% | [6]; [8] 99% | [6]; at 50.0 µM 98.7%

CCOC(=O)C(C(=O)OCC)C(=O)c1ccc2c(c1)OCO2
inactive: [1]; [7] 3% | [1]; at 50.0 µM 52.4% | [2]; [7] 2% | [2]; at 50.0 µM 35.5% | [3]; [7] 5% | [4]; [7] 10% | [4]; [8] 21% | [4]; at 50.0 µM 1.25% | [5]; [7] 7% | [6]; [7] 4% | [6]; at 50.0 µM 60.4%
active: [1]; [8] 83% | [2]; [8] 75% | [3]; [8] 90% | [3]; at 50.0 µM 86.9% | [5]; [8] 81% | [5]; at 50.0 µM 89.2% | [6]; [8] 94%

C1CCC(CC2CCC(NC3=NCCO3)CC2)CC1 (configuration not stated)
inactive: [1]; [7] -23% | [2]; [7] -12% | [3]; [7] -22% | [4]; [7] -8% | [5]; [7] -35% | [6]; [7] -9%
active: [1]; [8] 97% | [1]; at 50.0 µM 88.6% | [2]; [8] 96% | [2]; at 50.0 µM 87.5% | [3]; [8] 99% | [3]; at 50.0 µM 87.2% | [4]; [8] 91% | [4]; at 50.0 µM 88.2% | [5]; [8] 98% | [5]; at 50.0 µM 91.2% | [6]; [8] 99% | [6]; at 50.0 µM 84.3%

C#CCOC(=O)Nc1nc2ccc(SC#N)cc2s1
inactive: [1]; [7] 9% | [2]; [7] -5% | [3]; [7] 3% | [4]; [7] 0% | [5]; [7] 14% | [6]; [7] 4%
active: [1]; [8] 90% | [1]; at 50.0 µM 97.8% | [2]; [8] 87% | [2]; at 50.0 µM 96.8% | [3]; [8] 98% | [3]; at 50.0 µM 97.7% | [4]; [8] 92% | [4]; at 50.0 µM 96.4% | [5]; [8] 90% | [5]; at 50.0 µM 97.6% | [6]; [8] 96% | [6]; at 50.0 µM 97.2%

Nc1ccc2nc(N)sc2c1
inactive: [1]; [7] -5% | [1]; [8] 8% | [1]; at 50.0 µM 20.1% | [2]; [7] -6% | [2]; [8] 2% | [2]; at 50.0 µM -3.75% | [3]; [7] 0% | [3]; [8] -47% | [3]; at 50.0 µM 18.5% | [4]; [7] 0% | [4]; [8] 2% | [4]; at 50.0 µM 42.9% | [5]; [7] -2% | [5]; at 50.0 µM -15.2% | [6]; [7] -4% | [6]; [8] 4% | [6]; at 50.0 µM -6.65%
active: [5]; [8] 90%

O=C(C[N+]12CN3CN(CN(C3)C1)C2)c1ccc(Cl)cc1Cl
inactive: [1]; [7] -2% | [1]; [8] -4% | [2]; [7] 9% | [2]; [8] 5% | [3]; [7] -20% | [3]; [8] -4% | [4]; [7] -1% | [4]; [8] -6% | [5]; [7] 0% | [5]; [8] -2% | [6]; [7] -12% | [6]; [8] -26%
active: [1]; at 50.0 µM 99.3% | [2]; at 50.0 µM 99.5% | [3]; at 50.0 µM 99.4% | [4]; at 50.0 µM 99.2% | [5]; at 50.0 µM 99.3% | [6]; at 50.0 µM 99.4%

C/C(=N\Oc1ncc([N+](=O)[O-])c(O/N=C(\C)c2ccccc2)n1)c1ccccc1
inactive: [1]; [7] 52% | [1]; [8] -24% | [1]; at 50.0 µM 43.2% | [2]; [7] 37% | [2]; [8] -11% | [2]; at 50.0 µM 66.8% | [3]; [7] 53% | [3]; [8] -10% | [4]; [7] 28% | [4]; [8] -20% | [4]; at 50.0 µM 45.7% | [5]; [7] 48% | [5]; [8] -16% | [5]; at 50.0 µM 50.6% | [6]; [7] 54% | [6]; [8] -11%
active: [3]; at 50.0 µM 83% | [6]; at 50.0 µM 94.2%

CCCCC1C(=S)N(c2ccccc2)N(c2ccccc2)C1=S
inactive: [1]; [7] 0% | [1]; [8] -2% | [1]; at 50.0 µM 24.1% | [2]; [7] 2% | [2]; [8] -13% | [2]; at 50.0 µM 40.9% | [3]; [7] 5% | [3]; [8] -14% | [4]; [7] 0% | [4]; [8] -10% | [4]; at 50.0 µM 8.6% | [5]; [7] 3% | [5]; [8] -6% | [5]; at 50.0 µM 37% | [6]; [7] -7% | [6]; [8] 3% | [6]; at 50.0 µM 60.4%
active: [3]; at 50.0 µM 82.8%

Clc1ccc(Cl)c(SCCCN2CCNCC2)c1
inactive: [1]; [7] 36% | [1]; [8] 65% | [2]; [7] 0% | [2]; [8] 32% | [2]; at 50.0 µM 48.2% | [3]; [7] 35% | [3]; [8] 65% | [3]; at 50.0 µM 54.2% | [4]; [7] 6% | [4]; [8] 39% | [4]; at 50.0 µM 40% | [5]; [7] 18% | [5]; [8] 59% | [6]; [7] 23% | [6]; [8] 43%
active: [1]; at 50.0 µM 79.7% | [5]; at 50.0 µM 82.4% | [6]; at 50.0 µM 74.4%
